# Unmarked numbers belong to inactive results. The rule behind the calls is not given here.
# Test: PLAP enzyme activity inhibition – biochemical, colorimetric, counter-screen, dose response (AID 779)
# Details: colorimetric OD read-out
row,SMILES,IC50
1,CSc1nc(NCCOCCO)c2sc3nc(-c4ccco4)c4c(c3c2n1)CCC4,> 50 µM
2,COC(=O)CSc1nc(-c2ccccc2)cc(-c2ccco2)c1C#N,> 50 µM
3,CCC(C)COC(=O)C(C#N)c1nc2ccccc2nc1N1CCCCC1 (stereo unspecified),> 50 µM
4,CCN(CCCNC(=O)CN(C)S(=O)(=O)c1cccc2nsnc12)c1cccc(C)c1,> 50 µM
5,Fc1ccc(-c2cc3nc4c(c(N5CCOCC5)n3n2)CCCC4)cc1,> 50 µM
6,CCOC(=O)c1c(NC(=S)Nc2ccccc2)sc2c1CCN(CCc1ccccc1)C2,> 50 µM
7,CCCOc1ccc(-c2nn(-c3ccccc3)cc2/C=C2\SC(=S)N(C3CCS(=O)(=O)C3)C2=O)cc1 (stereo unspecified),> 50 µM
8,c1ccc(-c2cn3nc(-c4ccccc4)c(-c4ccccc4)nc3n2)cc1,> 50 µM
9,CCSc1nnc(-c2sc3nnc(-c4ccccc4)c(-c4ccccc4)c3c2N)o1,> 50 µM
10,CCN1/C(=C/c2ccc3cccc(C)c3[n+]2CC)Sc2ccccc21,> 50 µM
11,N#CC(c1nc2ccccc2nc1N1CCCC1)S(=O)(=O)c1cccs1 (stereo unspecified),> 50 µM
12,CCN(CC)CCCN(Cc1cc2cc3c(cc2[nH]c1=O)OCCO3)C(=O)Nc1ccccc1,> 50 µM
13,Cc1nc(C)c(C(=O)Nc2nc3c(C)cccc3s2)o1,> 50 µM
14,O=C(Nc1cccc2c1CCCC2)c1cc([N+](=O)[O-])ccc1Cl,> 50 µM
15,Cc1ccc(-n2c(C)nc3oc4ccccc4c(=O)c3c2=O)cc1,> 50 µM
16,CC(C)C1Cc2c(C#N)c(N)sc(=S)c2CO1 (stereo unspecified),> 50 µM

row,SMILES,IC50
1,CCNc1ccc(Br)cc(C(=O)/C=C/c2ccc3c(c2)OCO3)c1=O,> 50 µM
2,CCN(CC)C(=O)CSc1nc2cc(OC)c(OC)cc2c(=O)n1Cc1ccc(Cl)cc1,> 50 µM
3,CC(=O)Nc1ccc(NC2=Nc3ccccc3N3C2=Nc2c(c(C)nn2-c2ccccc2)C3c2ccccc2)cc1 (stereo unspecified),> 50 µM
4,COc1cccc(C2(CSc3nnc(-c4cc(OC)c(OC)c(OC)c4)o3)OCCO2)c1,> 50 µM
5,COc1ccc2sc3ccccc3c(=O)c2c1OC,> 50 µM
6,CC(C)CC(C(=O)Nc1oc(-c2ccco2)c(-c2ccco2)c1C#N)N1C(=O)c2ccccc2C1=O (stereo unspecified),> 50 µM
7,Cc1cc(C)c2nc(N3CCCN(C(=O)c4ccco4)CC3)c(C#N)cc2c1,> 50 µM
8,CCC(C)N1C(=O)/C(=C/c2c(NCCCOC(C)C)nc3c(C)cccn3c2=O)SC1=S (stereo unspecified),> 50 µM
9,O=C1/C(=C\c2ccc(-c3ccccc3Cl)o2)SC(=S)N1CC1CCCO1 (stereo unspecified),> 50 µM
10,Cc1ccc(C2=N/C(=C\c3cccs3)C(=O)N2Nc2ccccc2)cc1,> 50 µM
11,CCN(CCO)c1nc(SC)nc2c1sc1nc(-c3ccco3)c3c(c12)CCC3,> 50 µM
12,CCOC(=O)C1=C(c2ccccc2)N=c2s/c(=C\c3cc(OC)c(OC)c(OC)c3)c(=O)n2C1c1cccs1 (stereo unspecified),> 50 µM
13,CCCCCCOC(=O)C(C#N)c1nc2ccccc2nc1N1CCN(CC)CC1 (stereo unspecified),> 50 µM
14,O=C1CCCC2=C1C(c1ccco1)Nc1ccc3ccccc3c12 (stereo unspecified),> 50 µM
15,O=S(=O)(c1ccc2nc(-c3ccco3)c(-c3ccco3)nc2c1)N1CCOCC1,> 50 µM
